# Test results: PubChem BioAssay AID1851 (National Center for Advancing Translational Sciences (NCATS), 2009)
# Hit rate of the full screen: of about 16,000 compounds, about 2,600 (16%) were called active. Inconclusive results (about 20%) are left out. The call rests on the fitted dose curve; in most records, active means well fitted curve in the direction sought with a large enough effect; inconclusive means small, poorly fitted or top-dose-only effect, or effect the other way; inactive means no such curve, though single readings can be large or run the other way. A selection follows.
# Target: Cytochrome P450 2D6 (Homo sapiens) (UniProt P10635)
# Sequence (P10635 whole entry, looked up): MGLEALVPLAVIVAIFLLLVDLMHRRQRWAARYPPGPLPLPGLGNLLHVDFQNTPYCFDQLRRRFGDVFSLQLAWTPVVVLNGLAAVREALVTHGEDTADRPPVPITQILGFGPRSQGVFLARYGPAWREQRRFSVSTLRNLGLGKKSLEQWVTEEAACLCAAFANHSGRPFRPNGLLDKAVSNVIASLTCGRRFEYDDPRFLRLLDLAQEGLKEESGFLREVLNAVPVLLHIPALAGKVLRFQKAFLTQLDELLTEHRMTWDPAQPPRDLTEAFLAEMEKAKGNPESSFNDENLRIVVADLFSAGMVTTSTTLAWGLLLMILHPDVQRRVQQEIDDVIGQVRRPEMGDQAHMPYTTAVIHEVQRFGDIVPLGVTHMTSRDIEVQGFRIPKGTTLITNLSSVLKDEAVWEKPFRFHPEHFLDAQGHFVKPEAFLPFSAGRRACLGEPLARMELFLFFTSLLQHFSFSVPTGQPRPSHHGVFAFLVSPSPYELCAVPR
# Assay: Cytochrome panel assay with activity outcomes
# Details: recombinant CYP, pro-luciferin dealkylation, luminescence, p450-cyp2d6; series mostly up to 57.1 µM
# On the % scale 0 is the no-effect control and ±100 the full control effect.
Compound,AC50,"activity, negative = inhibition"
CCOC(=O)c1cc(-c2ccc(Cl)cc2)nc2c1c(C)nn2CCC#N,inactive,–
COc1ccc(-n2c(=O)c(-c3ccc(Cl)cc3)nc3cnc(N4CCOCC4)nc32)cc1,inactive,–
Cc1nc2ccc(NC(=O)Nc3ccnc4cccnc34)cc2o1,10 µM (active),–
CO[C@@H]1COC(=O)[C@H](CCSC)NC(=O)C/C=C\[C@@H](C)COC(=O)[C@@H]2CCCN2C(=O)C/C=C\[C@H]1C,–,11.2% [at 11.4 µM] (inactive)
COc1cccc(/C=N/n2nnc3c(cnn3-c3ccccc3)c2=O)c1,inactive,–
COc1ccc(NC(=O)C(=O)NNC(=O)c2cccs2)c(OC)c1,inactive,–
O=S(=O)(Nc1cccnc1Cl)c1ccc2c(c1)OCCO2,inactive,–
CC1=C(CC(=O)O)c2cc(F)ccc2/C1=C\c1ccc(S(C)(=O)=O)cc1,inactive,–
COc1ccccc1CN1CCC2(CC1)CCN(C(=O)c1c(C)noc1C)CC2,7.94 µM (active),–
COc1cc2ccc(=O)oc2cc1O,inactive,–
O=C(COc1ccc2ccccc2c1)Nc1ccc(Cc2ccncc2)cc1,0.355 µM (active),–
CN1CCN(c2ncc3nc(-c4cccs4)c(=O)n(C[C@H]4CCCO4)c3n2)CC1,inactive,–
Cc1cc(NC(=S)Nc2ccccc2)ccc1Br,2 µM (active),–
Cc1n[nH]c(=O)[nH]c1=O,inactive,–
CC(=O)OC[C@H]1O[C@@H](O/N=C(\C)CCN2CCCc3nc(C)c(C)cc32)[C@H](OC(C)=O)[C@@H](OC(C)=O)[C@H]1OC(C)=O,3.16 µM (active),–
COc1ccc2oc(=O)c(NC(=O)C3CCCCC3)cc2c1,inactive,–
Cc1cccc(C)c1OC1(c2ccccc2)OC(=O)c2ccccc21 (configuration not stated),inactive,–
N#CCCn1c(=O)c(-c2cccc(C#N)c2)nc2cnc(Oc3ccccc3)nc21,inactive,–
O=C1OCCC1Sc1nnnn1-c1ccccc1 (configuration not stated),inactive,–
CCCCCC1=C2CNC(CC(C)C)(C(=O)OC)C=C2C(C)C1=O (configuration not stated),5.01 µM (active),–
N=C(N)[C@H](N=Nc1ccccc1)C(N)=O,–,4.09% [at 11.4 µM] (inactive)
O=C(c1coc(=O)c2ccccc12)N1CCN(Cc2ccccc2)CC1,inactive,–
C#CCSc1nnc(-c2sc3ccccc3c2Cl)o1,inactive,–
COC(=O)c1[nH]c2cccc(OC)c2c1NC(=O)CN(C)CC1OCCO1,inactive,–
CN(Cc1ccco1)c1ncnc2ccc(-c3ccccc3C#N)cc12,15.8 µM (active),–
CCOC(=O)CC(=O)CSc1nc(-c2cccnc2)cc(C)c1C#N,inactive,–

Compound,AC50,"activity, negative = inhibition"
COc1cccc(Cn2c(NCc3cccnc3)nc3c2c(=O)n(C)c(=O)n3C)c1,inactive,–
CC(=O)c1cc2c(cc1NC(=O)c1c(-c3ccccc3)noc1C)OCO2,inactive,–
CCNc1ncc2ncc(=O)n(Cc3cccs3)c2n1,12.6 µM (active),–
N#Cc1ccc(C2=NC(C(F)(F)F)(C(F)(F)F)c3c(n(Cc4ccco4)c(=O)[nH]c3=O)N2)cc1,inactive,–
C[C@@]12CC[C@@H]3c4ccc(O)cc4CC[C@H]3[C@H]1CC[C@H]2O,inactive,–
CCCOC(=O)c1ccc(NC(=O)c2cn(CC)c3nc(C)ccc3c2=O)cc1,inactive,–
CN1CCN(c2nc(-c3ccccc3)cc(C(F)(F)F)n2)CC1,17.8 µM (active),–
COc1ncc2nc(-c3ccc(F)cc3)c(=O)n(C)c2n1,inactive,–
COC(=O)C/C=C\[C@@H](C)[C@@H](CO)NS(=O)(=O)c1ccc(C)cc1,–,-2.05% [at 11.4 µM] (inactive)
C[C@@H]1CCN=C(N)S1,inactive,–
CC(C)CN1CCCC2(CCN(S(=O)(=O)c3ccccc3)CC2)C1,inactive,–
CN1c2ccccc2C(O)=C(C(=O)Nc2ccccc2)S1(=O)=O,inactive,–
Clc1ccccc1C(Nc1ncccn1)Nc1ncccn1,–,1.87% [at 11.4 µM] (inactive)
Cc1ccc(C)c(N2CCN(C(=O)C3CCN(S(=O)(=O)c4cccc5nsnc45)CC3)CC2)c1,inactive,–
CC(C)[C@]1(Cl)CC[C@@H]2[C@]3(C)CCC[C@@](C)(C(=O)O)[C@H]3C[C@H](Cl)[C@@]2(Cl)[C@H]1Cl,–,4.09% [at 11.4 µM] (inactive)
N[C@@H](Cc1ccc(O)c(O)c1)C(=O)O,inactive,–
C/C(=N\[N+](C)(C)C)c1ccc(C)c(C)c1,–,-19.6% [at 11.4 µM] (inactive)
Cc1ccc(C(=O)O)cc1N1C(=O)c2cccc3cc(Br)cc(c23)C1=O,inactive,–
CCCC(=O)Nc1nnc(Cc2ccccc2)s1,inactive,–
COC(=O)COc1ccc(/C=C2/SC(=O)N(CC(=O)N3CCCC3)C2=O)cc1Br,inactive,–
Cc1cc(C(=O)NNC(=S)NC(C)c2ccccc2)c2ccccc2n1 (configuration not stated),inactive,–
Cc1cc(C)c(S(=O)(=O)N2CCN(c3ccc([N+](=O)[O-])c(NCc4ccco4)c3)CC2)c(C)c1,inactive,–
O=c1c(-c2ccc(F)cc2)nc2cnc(N3CCNCC3)nc2n1C1CC1,inactive,–
Cc1ccc(/C=N/NC(=O)Cn2nccc2C)o1,inactive,–
O=c1c(-c2cccc(F)c2)nc2cncnc2n1-c1ccccc1,inactive,–
CCn1c(COc2ccc(C)cc2)nnc1SCc1ccc(C#N)cc1,inactive,–

Compound,AC50,"activity, negative = inhibition"
N#Cc1cccc(-c2nc(NCc3ccccc3)c3ccccc3n2)c1,10 µM (active),–
OCCN1CCOCCOCCN(CCO)CCN(CCO)CC1,inactive,–
COc1cc(OC)nc(NC(C)=O)n1,inactive,–
Cc1ccc(C(=O)Nc2ccc(Cc3ccncc3)cc2)cc1[N+](=O)[O-],1.41 µM (active),–
Cc1cccn2c(=O)c(C=NCc3ccco3)c(Nc3ccc(SC(F)F)cc3)nc12,inactive,–
Nc1nnnn1/N=C\c1ccc(Cl)c([N+](=O)[O-])c1,inactive,–
COc1ccc(N2C(=O)CCC(C(=O)Nc3ccccn3)C2c2ccc(OC)c(OC)c2)cc1 (configuration not stated),inactive,–
Cc1cccc(CSc2cccc3cccnc23)c1,inactive,–
CCc1cccc2c(C=C(C#N)C#N)cn(CC(=O)N3CCCC3)c12,inactive,–
O=C1CCC(c2ccccc2)(c2ccccc2)CC1,–,9.99% [at 11.4 µM] (inactive)
Cc1ccc(/C=C/c2nnc(-c3ccc(C)cc3)o2)cc1,inactive,–
COc1ccc(-n2c(=O)c(C)nc3cnc(Oc4ccccc4)nc32)cc1,inactive,–
CC(=O)Nc1cccc(NC(=O)C2CCCN2C(=O)Nc2ccccc2C)c1 (configuration not stated),inactive,–
CN1CCN(c2nc(-c3ccoc3)nc3ccccc23)CC1,15.8 µM (active),–
CC[C@H](CN(C)C)C(=O)c1ccco1,–,-4.86% [at 11.4 µM] (inactive)
COc1ccc(Oc2ncc3nc(CCc4ccccc4)c(=O)n(C4CC4)c3n2)cc1,inactive,–
CCCCCN(CCCCC)C(=O)[C@H](CCC(=O)O)NC(=O)c1ccc(Cl)c(Cl)c1,inactive,–
COCC(=O)N1CCC2(CC1)CN(Cc1ccccc1OC)C2,inactive,–
CCOC(=O)CSc1n[nH]c(NC(=O)c2ccccc2)n1,inactive,–
Clc1ccccc1CSc1nnc(-c2ccncc2)o1,2 µM (active),–
CC(=O)c1[nH]c(C)c(C(C)=O)c1C,inactive,–
Cc1ccc(C)c(Cn2cnc3c(cnn3C(C)(C)C)c2=O)c1,inactive,–
N[C@@H](Cc1nn[nH]n1)C(=O)O,–,7.47% [at 11.4 µM] (inactive)
CC(/C=N/n1c(-c2cccnc2)n[nH]c1=S)=C\c1ccccc1,7.08 µM (active),–
NS(=O)(=O)c1cc(Br)c(N=Nc2ccc(O)c3ncccc23)c(Br)c1,–,-4.11% [at 11.4 µM] (inactive)
Cc1ccc(N=CC2=C(O)CC(c3ccco3)CC2=O)cc1 (configuration not stated),inactive,–

Compound,AC50,"activity, negative = inhibition"
Cn1c(=O)c2[nH]c(CSCc3ccccc3)nc2n(C)c1=O,–,-20.6% [at 11.4 µM] (inactive)
CCn1ncc(/C=C/C(=O)NCc2cn(C)nc2C)c1C,inactive,–
O=C(O)[C@@H](O)[C@@H](O)[C@@H](O[C@H]1O[C@@H](CO)[C@@H](O)[C@@H](O)[C@@H]1O)[C@@H](O)CO,inactive,–
CCOC(=O)c1ccc2nc(C)c(CCC(C)=O)c(Cl)c2c1,inactive,–
COc1cccc(-c2nccc(NCc3cccs3)n2)c1,0.316 µM (active),–
COC(=O)c1sccc1NC(=O)CSc1cc(Cl)ccc1Cl,inactive,–
CCCCC1(C)Nc2ccccc2-c2nc3ccccc3n21 (configuration not stated),20 µM (active),–
C=CCn1c(NCc2ccccc2)nc2ccccc21,0.398 µM (active),–
CN(C)[C@H]1C(=O)C(C(=O)NCN2CCCC2)=C(O)[C@]2(O)C(=O)C3=C(O)c4c(O)cccc4[C@@](C)(O)[C@H]3C[C@@H]12,inactive,–
Cc1cc(C)c(NC(=O)CS(=O)CC(=O)NCCCc2ccccc2)c(C)c1 (configuration not stated),inactive,–
OCC1CCCN(Cc2ccc(-c3ccccc3)cc2)C1 (configuration not stated),0.1 µM (active),–
Cn1c(CNC(=O)Nc2ccccc2)nnc1SCc1ccccc1,inactive,–
COc1ccc2c(c1)c(CC(=O)O)c(C)n2C(=O)c1ccc(Cl)cc1,inactive,–
C[C@H](N)CCCC(C)(C)O,–,2.07% [at 25.6 µM] (inactive)
COc1cc(NC(=O)c2c(F)cccc2F)nc(OC)n1,inactive,–
CCn1c2ccccc2c2cc(NC(=O)CSc3nnc(-c4ccc(OC)c(OC)c4)n3N)ccc21,14.1 µM (active),–
Nc1ccc(S(=O)(=O)Nc2ccccn2)cc1,inactive,–
CC(SCc1cn2cc(Cl)ccc2n1)C(=O)O (configuration not stated),inactive,–
NC(N)=NCc1cccc(I)c1,15.8 µM (active),–
CC(C)(C=O)Cc1cc(C(C)(C)C)c(O)c(C(C)(C)C)c1,25.1 µM (active),–
Cc1sc(=NC(=O)c2ccco2)n(C)c1-c1ccccc1,inactive,–
COc1cc(C(=O)Nc2nc3ccc4nc(C)sc4c3s2)cc(OC)c1OC,inactive,–
COc1cc(NC(=O)Cc2c(C(=O)O)[nH]c3ccccc23)cc(OC)c1OC,inactive,–
O=C(c1c(O)c2ccc(Cl)cc2[nH]c1=O)C1CC1,0.1 µM (active),–
